From PubChem BioAssay
WRN helicase inh: WRN helicase (human) inhibition. Q14191. WRN helicase unwinding, fluorescent forked duplex, kinetic. Potency, µM (doses to about 114 µM), hits mostly inhibitors. 360,000 tested, 0.46% active; note: nearly all actives have a fitted effect of over 55% in size
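Kinetic red-fluorescence monitoring (525/598 nm) tracks WRN helicase activity after 100 nM fluorophore-quencher forked duplex and 2 mM ATP are added to 20 nM enzyme pretreated 15 min at room temperature with compound.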
L3MBTL1 block: inhibitors of human L3MBTL1; Potency, µM (highest dose often 57.1 µM), most hits filed as inhibitors; AlphaScreen L3MBTL1–H3K9me1 peptide binding; Q9Y468; 230,000 tested, 0.66% active; note: nearly all actives have a fitted effect of over 60% in size
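AlphaScreen proximity signal between nickel-chelate acceptor and streptavidin donor beads (final 10 ug/mL) reports binding of 50 nM L3MBTL1 to 75 nM biotin-H3 K9me1 peptide; complex incubated with compounds 30 min at room temperature; cefsulodin titration as control.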
Pol beta inh: inhibitors of human DNA polymerase beta | Pol beta primer extension/strand displacement, fluorescence kinetic | Potency, µM (top dose mostly 114 µM), usual class: inhibitors | 340,000 tested, 1.3% active
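Preincubation: enzyme (10 nM) with compound, 15 min, RT. Reaction: substrate added to 50 nM final. Reads: 0 and 10 min. Analysis: normalized, Hill fit.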
POLH inh: DNA polymerase eta (human) inhibition. Q9Y253. recombinant Pol eta, fluorescent DNA replication assay. Potency, µM (titrated, usually from 114 µM), usual class: inhibitors. 390,000 tested, 1.2% active. AID 588591
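Fluorescent replication assay: 50 nM final substrate added after a 15 min room-temperature compound preincubation with 10 nM enzyme. Signal taken at 0 min and again at 10 min.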
POLK inh: inhibitors of human DNA polymerase kappa; Q9UBT6; purified Pol kappa, fluorescent DNA synthesis assay, 10 min; Potency, µM (series often up to 107 µM), most hits filed as inhibitors; 400,000 tested, 0.53% active; AID 588579
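10 nM Pol kappa was preincubated with compounds for 15 min at room temperature. Reaction started with 50 nM (final) substrate. Fluorescence read kinetically at 0 and 10 min.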
Pol iota inh: inhibitors of human DNA polymerase iota. Potency, µM (doses to about 115 µM), hits mostly inhibitors. Q9UNA4. Pol iota fluorescent replication assay, 10 min. 390,000 tested, 1% active
Target sequence (Q9UNA4 whole entry, looked up): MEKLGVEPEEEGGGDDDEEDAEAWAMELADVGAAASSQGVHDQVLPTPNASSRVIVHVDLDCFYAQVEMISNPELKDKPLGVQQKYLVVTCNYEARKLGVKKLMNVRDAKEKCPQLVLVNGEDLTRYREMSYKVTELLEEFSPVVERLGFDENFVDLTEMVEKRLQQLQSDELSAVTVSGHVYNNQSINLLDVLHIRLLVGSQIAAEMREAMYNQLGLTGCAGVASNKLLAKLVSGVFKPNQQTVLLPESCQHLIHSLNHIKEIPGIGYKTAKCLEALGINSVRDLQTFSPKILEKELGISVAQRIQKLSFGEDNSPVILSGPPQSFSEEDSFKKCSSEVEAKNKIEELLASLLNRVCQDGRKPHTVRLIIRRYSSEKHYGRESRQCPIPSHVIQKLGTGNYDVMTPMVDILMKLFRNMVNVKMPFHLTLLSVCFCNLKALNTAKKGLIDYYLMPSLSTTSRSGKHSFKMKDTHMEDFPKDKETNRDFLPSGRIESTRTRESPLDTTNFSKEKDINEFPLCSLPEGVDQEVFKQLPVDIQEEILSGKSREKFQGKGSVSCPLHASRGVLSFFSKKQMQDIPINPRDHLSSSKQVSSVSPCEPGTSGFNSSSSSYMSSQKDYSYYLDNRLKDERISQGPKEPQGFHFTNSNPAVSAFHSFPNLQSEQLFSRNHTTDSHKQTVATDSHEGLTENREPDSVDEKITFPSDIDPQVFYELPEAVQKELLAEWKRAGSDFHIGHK
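Pol iota at 10 nM preincubated 15 min with compounds at room temperature; reaction started with fluorescent substrate, 50 nM final. Fluorescence read kinetically at 0 and 10 min; buffer-only wells as negative control.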
A number is an active result; ! = a repeat was not active; [ ] = remark or other dose. An excerpt weighted towards active compounds, which were near 2.5% of everything screened. Calls come from the whole dose curve; as a rule, active = well fitted curve in the direction sought with a large enough effect; inconclusive = small, poorly fitted or top-dose-only effect, or another doubt; inactive = no such curve, though single readings can be large; an effect the other way counts as inactive or inconclusive.

Results for CCOc1ccc(C(=O)Nc2ccc(N3CCN(C)CC3)cc2)cc1Br ?
WRN helicase inh: inactive; L3MBTL1 block: inactive; Pol beta inh: inactive; POLH inh: inactive; POLK inh: inactive; Pol iota inh: inactive

Results for NC(=O)N/N=C/c1ccccc1OCc1cccc2ccccc12 ?
WRN helicase inh: inactive; L3MBTL1 block: inactive; Pol beta inh: inactive; POLH inh: inactive; POLK inh: inactive; Pol iota inh: inactive

Results for CNCCC(=O)N1c2ccccc2CCc2ccc(NC(=O)OC)cc21 ?
WRN helicase inh: inactive; Pol beta inh: inactive; POLH inh: inactive; POLK inh: inactive; Pol iota inh: inactive

How did COc1ccccc1C(=O)COC(=O)c1cc([N+](=O)[O-])ccc1N1CCOCC1 do in these assays?
WRN helicase inh: inactive; L3MBTL1 block: inactive; POLH inh: inactive; POLK inh: inactive; Pol iota inh: inactive

How did COc1ccc(OCC(=O)OCc2cc(=O)n3nc(C4CCCCC4)sc3n2)cc1 do in these assays?
Pol beta inh: 45µM; POLH inh: inactive; POLK inh: inactive; Pol iota inh: inconclusive

Results for CC(C)(C)c1nnc(N/N=C/c2ccccc2)n(N)c1=O ?
WRN helicase inh: inactive; L3MBTL1 block: inactive; Pol beta inh: inactive; POLH inh: inactive; POLK inh: inactive; Pol iota inh: inactive

How did Cc1ccc(NC(=O)CSc2nnc3[nH]c(=O)cc(-c4ccccc4)n23)cc1Cl do in these assays?
Pol beta inh: 39.8µM; POLH inh: inactive; POLK inh: inactive; Pol iota inh: inactive

What do the screens show for `COC(=O)c1ccc(CSc2nnnn2C)o1`?
WRN helicase inh: inactive; L3MBTL1 block: inactive; Pol beta inh: inactive; POLH inh: inactive; POLK inh: inactive; Pol iota inh: inactive

How did CC(C)N1C(=O)CCC1C(=O)NCCc1ccc(Cl)cc1 (stereo not drawn) do in these assays?
WRN helicase inh: inactive; L3MBTL1 block: inactive; Pol beta inh: inactive; POLH inh: inactive; POLK inh: inactive; Pol iota inh: inconclusive

What do the screens show for `O=C(Cc1ccc(F)cc1)NC(Cc1c[nH]c2ccccc12)C(=O)O` (stereo not drawn)?
WRN helicase inh: inactive; Pol beta inh: inactive; POLH inh: inactive; POLK inh: inactive; Pol iota inh: inactive

Results for CC1(C)CCC(C)(C)c2cc(C(=O)Nc3ccc(C(=O)O)cc3)ccc21 ?
POLK inh: inactive[19.4 µM]

What do the screens show for `O=C1c2c(O)cc(O)cc2O[C@H](c2ccc(O)c(O)c2)[C@H]1O`?
WRN helicase inh: inactive[11.6 µM]; Pol beta inh: 3.16µM; POLH inh: inactive; POLK inh: inconclusive; Pol iota inh: 79.4µM

Results for COc1cccc(/C=C2\Oc3cc(OCC(=O)N4Cc5ccccc5C[C@H]4C(=O)O)ccc3C2=O)c1 ?
WRN helicase inh: inactive[11.6 µM]; Pol beta inh: inactive; POLH inh: 50.1µM; POLK inh: inactive; Pol iota inh: inconclusive

How did Cc1ccc2nc(/C(C#N)=C/c3ccc(O)c(O)c3)[nH]c2c1 do in these assays?
WRN helicase inh: 45µM; Pol beta inh: inconclusive; POLH inh: inconclusive; POLK inh: inconclusive; Pol iota inh: inconclusive

How did COc1cc(/C=N/NC(=O)c2ccc3nc[nH]c3c2)cc(OC)c1OC do in these assays?
WRN helicase inh: inactive; L3MBTL1 block: inactive; Pol beta inh: 7.1µM; POLH inh: inconclusive; POLK inh: inconclusive; Pol iota inh: 16µM

Results for Cc1[nH][nH]c(=O)c1C(c1c(C)[nH][nH]c1=O)c1cn(Cc2ccc(Cl)c(Cl)c2)c2ccccc12 ?
WRN helicase inh: inactive; L3MBTL1 block: inconclusive; Pol beta inh: inactive; POLH inh: inconclusive; POLK inh: inactive; Pol iota inh: 2.5µM

Results for COc1ccc(CSc2nc(C)cc(=O)[nH]2)cc1Br ?
WRN helicase inh: inactive; L3MBTL1 block: inactive[11.4 µM]; Pol beta inh: inactive; POLH inh: inactive; POLK inh: inactive; Pol iota inh: inactive

What do the screens show for `CCn1c(C)c(CS(=O)(=O)c2ccccc2)[nH]c1=O`?
WRN helicase inh: 18µM; Pol beta inh: inactive; POLH inh: inactive; POLK inh: inactive; Pol iota inh: inconclusive

How did O=C(O)CCc1ccc(-c2ccccc2)n1Cc1ccco1 do in these assays?
WRN helicase inh: inconclusive; Pol beta inh: inactive; POLH inh: 15.8µM; POLK inh: inconclusive; Pol iota inh: inconclusive

Results for Cc1nccc2oc(=O)c(NC(=O)c3ccc(Cl)cc3)cc12 ?
WRN helicase inh: inactive; L3MBTL1 block: inactive; Pol beta inh: inconclusive; POLH inh: inactive; POLK inh: inactive; Pol iota inh: inactive

How did COc1ccccc1NC(=O)N1CCN(CCc2ccccc2)CC1 do in these assays?
WRN helicase inh: inactive; Pol beta inh: inactive; POLH inh: inactive; POLK inh: inactive; Pol iota inh: inactive

What do the screens show for `CCCn1c(=NC(=O)CCS(=O)(=O)c2ccccc2)sc2cc(S(N)(=O)=O)ccc21`?
WRN helicase inh: inactive; L3MBTL1 block: inactive; POLH inh: inactive; POLK inh: inactive; Pol iota inh: inactive

What do the screens show for `CCCSc1nc2sc3c(c2c(=O)n1-c1ccc(C)c(Cl)c1)CCN(C(C)=O)C3`?
Pol beta inh: inconclusive; POLH inh: 79.4µM; POLK inh: inactive; Pol iota inh: inconclusive

Results for C[n+]1c2n(c3ccccc31)N=C(c1ccc(Br)cc1)CS2 ?
WRN helicase inh: inactive; L3MBTL1 block: inactive; Pol beta inh: inactive; POLH inh: inactive; POLK inh: inactive; Pol iota inh: 25µM

Results for O=C(OC(C(=O)O)C(OC(=O)c1ccccc1)C(=O)NCc1ccccc1)c1ccccc1 (stereo not drawn) ?
WRN helicase inh: inactive; L3MBTL1 block: inactive; Pol beta inh: inactive; POLH inh: inactive; POLK inh: inactive; Pol iota inh: 89.1µM

Results for CC(=O)Nc1ccc(NC(=O)CSc2nnc(-c3cccnc3)o2)cc1 ?
WRN helicase inh: inactive; L3MBTL1 block: inactive; POLH inh: inactive; POLK inh: inactive; Pol iota inh: 50µM

How did Cc1ccc(NC(=O)CC2Nc3cccc4cccc(c34)NC2=O)cc1 (stereo not drawn) do in these assays?
Pol beta inh: inactive; POLH inh: inactive; POLK inh: inconclusive; Pol iota inh: 5µM

How did CCN1CCN(c2ccc(S(=O)(=O)N3CCCCC3)cc2NC(=O)c2cc3ccccc3o2)CC1 do in these assays?
WRN helicase inh: inactive; L3MBTL1 block: inconclusive; POLH inh: inactive; POLK inh: inactive; Pol iota inh: inactive

What do the screens show for `FC(F)(F)c1cccc(N2CCC(N=CN3CCCCCC3)=N2)c1`?
WRN helicase inh: inactive; Pol beta inh: inactive; POLH inh: 89.1µM; POLK inh: inactive; Pol iota inh: inactive

Results for Oc1c(Cl)cc(CN2CCCCC2)c2cccnc12 ?
Pol beta inh: inactive

How did CCOc1ccccc1NC(=O)c1ccoc1C do in these assays?
WRN helicase inh: inactive; Pol beta inh: inconclusive; POLH inh: inactive; POLK inh: inactive; Pol iota inh: inactive
